A short description of test [1]: BSK_hDFCGF_Proliferation: Cell Proliferation Assessment in the BioMAP Diversity Plus: hDFCGF Assay (AID 2283059).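 Note: curves fitted for both rise and fall of signal versus DMSO baseline.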 Conditions: primary human foreskin fibroblasts. The essentials:
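Sub-confluent human foreskin fibroblast cultures receive test chemical […]. Relative cell number is quantified by sulforhodamine B staining (0.1%, after 10% TCA fixation) at 560 nm, with bidirectional fitting referenced to DMSO.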

Read-out in test [2]: Macrophage colony-stimulating factor (MCSF), CSF1 (gene 1435)
Kind of test: BSK_hDFCGF_MCSF: BioMAP Diversity Plus: hDFCGF Assay for Macrophage colony-stimulating factor (MCSF) Biomarker Activity (AID 2283060). Conditions: primary human foreskin fibroblasts; actives raise or lower the signal. In a few lines:
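Human foreskin primary fibroblasts were treated with test chemical for 24 h, and M-CSF was then measured by ELISA. Data were fitted bidirectionally against DMSO as the negative control and activity baseline.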

Read-out in test [3]: Monokine induced gamma interferon (MIG), CXCL9 (gene 4283)
In words: BSK_hDFCGF_MIG: BioMAP Diversity Plus: hDFCGF Assay for Monokine induced gamma interferon (MIG) Biomarker Activity (AID 2283063). Conditions: primary human foreskin fibroblasts; actives raise or lower the signal. The essentials: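 ELISA read-out of MIG from primary human dermal fibroblasts 24 h post-dosing. Gain or loss of signal fitted bidirectionally, DMSO as baseline.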

Read-out in test [4]: Matrix Metallopeptidase 1 (MMP1), MMP1 (gene 4312)
Kind of test: BSK_hDFCGF_MMP1: BioMAP Diversity Plus: hDFCGF Assay for Matrix Metallopeptidase 1 (MMP1) Biomarker Activity (AID 2283064). Particulars: primary human foreskin fibroblasts; actives raise or lower the signal. In a few lines:
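Primary human foreskin fibroblasts in the hDFCGF system were dosed with test chemical, and MMP1 was measured by ELISA 24 h later. Values come from bidirectional curve fitting against the DMSO baseline.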

Read-out in test [5]: Vascular cell adhesion molecule 1 (VCAM1), VCAM1 (gene 7412)
Kind of test: BSK_hDFCGF_VCAM1: BioMAP Diversity Plus: hDFCGF Assay for Vascular cell adhesion molecule 1 (VCAM1) Biomarker Activity (AID 2283065).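 For AC50: VCAM-1 protein level quantified by ELISA after 24 h chemical exposure.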 Conditions: primary human foreskin fibroblasts; actives raise or lower the signal. The essentials:
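Primary human foreskin fibroblasts (hDFCGF system) were dosed with chemical and VCAM-1 was measured by ELISA 24 h later. Bidirectional curve fitting used DMSO as negative control and activity baseline.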

Read-out in test [6]: Plasminogen activator inhibitor-1 (PAI1), SERPINE1 (gene 5054)
In words: BSK_hDFCGF_PAI1: BioMAP Diversity Plus: hDFCGF Assay for Plasminogen activator inhibitor-1 (PAI1) Biomarker Activity (AID 2283066). Conditions: primary human foreskin fibroblasts; actives raise or lower the signal. The essentials:
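Human foreskin fibroblast primary cells, 24 h chemical exposure; PAI-1 measured by ELISA. Bidirectional fitting relative to DMSO; parallel cultures stained with SRB for total protein to flag overt cytotoxicity.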

Read-out in test [7]: Intercellular Adhesion Molecule 1 (ICAM1), ICAM1 (gene 3383)
In words: BSK_KF3CT_ICAM1: BioMAP Diversity Plus: KF3CT Assay for Intercellular Adhesion Molecule 1 (ICAM1) Biomarker Activity (AID 2283067). Particulars: primary human keratinocytes with fibroblasts; actives raise or lower the signal. In a few lines: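 Human keratinocyte plus foreskin fibroblast primary co-culture was exposed to chemical for 24 h. ICAM-1 was then quantified by ELISA, and the data were fit bidirectionally against DMSO as the negative control and baseline.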

Read-out in test [8]: Interferon-gamma inducible Protein 10 (IP10), CXCL10 (gene 3627)
Kind of test: BSK_KF3CT_IP10: BioMAP Diversity Plus: KF3CT Assay for Interferon-gamma inducible Protein 10 (IP10) Biomarker Activity (AID 2283068). Conditions: primary human keratinocytes with fibroblasts; actives raise or lower the signal. The essentials: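 ELISA read-out of IP-10 after 24 h chemical dosing of human skin primary co-culture (keratinocytes, foreskin fibroblasts). Gain or loss of signal relative to DMSO, bidirectional curve fit.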

Test [9] is described as follows: BSK_hDFCGF_SRB: Viability Assessment in the BioMAP Diversity Plus: hDFCGF Assay (AID 2283061).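 Note: cells exposed to compound for 24 h before the read.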 Conditions: primary human foreskin fibroblasts. In a few lines: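 Human foreskin primary fibroblasts were treated with compound and assessed 24 h after dosing. Total protein was measured by sulforhodamine B staining (0.1% SRB after 10% TCA fixation, 560 nm read) as a cytotoxicity marker, with bidirectional fitting against DMSO baseline.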

Read-out in test [10]: TIMP metallopeptidase inhibitor 1 (TIMP1), TIMP1 (gene 7076)
In words: BSK_hDFCGF_TIMP1: BioMAP Diversity Plus: hDFCGF Assay for TIMP metallopeptidase inhibitor 1 (TIMP1) Biomarker Activity (AID 2283062). Conditions: primary human foreskin fibroblasts; actives raise or lower the signal. In a few lines: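 Primary human foreskin fibroblasts in the hDFCGF system were dosed with compound for 24 h, then TIMP-1 was measured by ELISA. Activity was fitted bidirectionally relative to DMSO control; parallel SRB staining assessed cytotoxicity.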

Broadly, the AC50 is the concentration giving half of the maximal activity seen.

Each structure is given as a SMILES string. More than one record can exist for a structure, and the calls need not agree. Active and inactive are the calls of the source. Rule for the calls: active = hit-call score of the fitted dose curve at least 0.9, where 1 is the maximum; inactive = score below 0.9.

With `COCC(C)N(C(=O)CCl)c1c(C)csc1C` (stereo unspecified), the AC50 is 14.3 µM (active) in test [1] and 20 µM (active) in test [6]. In addition, the result in [1], in [2], in [3], in test [4], in test [5] and in test [6] was inactive. Also, the outcome in test [7] and in test [8] was inactive.

As to `COc1cc(Cl)c(OC)cc1Cl`, the outcome in test [1], in test [2], in [9], in [3], in test [5] and in test [6] was inactive. The result in [7] and in test [8] was inactive.

On to `CCOP(=O)(OCC)Oc1nc(Cl)c(Cl)cc1Cl`, for which the AC50 in test [1] is 12 µM (active); in test [2] it was 5.14 µM (active); in test [9], 36.3 µM (active); in test [5], 18.4 µM (active); in test [6] it was 20 µM (active); in [8], 19 µM (active). Also, the result in [3] and in test [7] was inactive.

For the molecule `CN=C=S`, the outcome in test [1], in [2], in test [9], in test [10], in test [3] and in test [4] was inactive. Besides, the outcome in test [5], in test [6], in test [7] and in test [8] was inactive.

Take `CCN(CC)C(=O)C(C)Oc1cccc2ccccc12` (stereo unspecified): the outcome in test [1], in test [2], in test [9], in [3], in test [4] and in [6] was inactive. The result in test [7] and in test [8] was inactive.

On to `O=P(O)(O)CCCl`, for which the outcome in [1], in [2], in test [9], in [10], in [3] and in test [4] was inactive. In addition, the outcome in [5], in test [6], in [7] and in test [8] was inactive.

With `CNC(=O)N(C)c1nnc(C(C)(C)C)s1`, the result in [1], in test [2], in test [9], in test [10], in [3] and in [4] was inactive. Besides, the outcome in [5], in test [6], in test [7] and in [8] was inactive.

In the case of `CC(C)N1C(=O)c2ccccc2NS1(=O)=O`, the result in [1], in test [2], in [9], in test [3], in [4] and in test [5] was inactive. Also, the result in test [6], in test [7] and in test [8] was inactive.

As for `CCNC(=O)NC(=O)C(C#N)=NOC`, the result in test [1], in test [2], in [10], in [3], in [4] and in test [5] was inactive. For the same molecule, the outcome in test [6], in test [7] and in [8] was inactive.

As for `CN/C(=N\[N+](=O)[O-])NCc1cnc(Cl)s1`, the result in test [1], in [2], in [9], in test [3], in test [5] and in [6] was inactive. Besides, the result in test [7] and in [8] was inactive.

Regarding `COc1cc(OC)nc(NC(=O)NS(=O)(=O)c2ncccc2OCC(F)(F)F)n1`, the result in test [1], in test [2], in test [9], in [10], in test [3] and in [4] was inactive. For the same molecule, the result in test [5], in test [6], in test [7] and in test [8] was inactive.

With `Nc1c(Cl)c(Cl)nc(C(=O)O)c1Cl`, the outcome in test [1], in test [2], in [9], in [10], in [3] and in [4] was inactive. The outcome in test [5], in test [6], in test [7] and in test [8] was inactive.

Turning to `CS(=O)(=O)c1ccc(C(=O)C2C(=O)CCCC2=O)c([N+](=O)[O-])c1`, the result in test [1], in [2], in test [9], in [10], in test [3] and in [4] was inactive. Also, the result in test [5], in test [6], in test [7] and in test [8] was inactive.

In the case of `COc1ccc(-c2ccccc2)cc1NNC(=O)OC(C)C`, the result in [1], in test [2], in test [9], in test [3], in [4] and in [5] was inactive. Besides, the result in [6], in test [7] and in test [8] was inactive.

For the molecule `CCOC(=O)C(C)OC(=O)c1cc(Oc2ccc(C(F)(F)F)cc2Cl)ccc1[N+](=O)[O-]` (stereo unspecified), the result in [1], in test [9], in test [3], in test [5], in test [6] and in test [7] was inactive. In addition, the result in [8] was inactive. Moreover, the AC50 in [2] was 8.12 µM (active).

With `COP(=S)(OC)SCn1nnc2ccccc2c1=O`, the AC50 in test [1] was 26.2 µM (active). For the same molecule, the result in test [2], in [9], in [10], in test [3], in test [5] and in test [6] was inactive. The outcome in test [7] and in test [8] was inactive.

For the origin of these results see PubChem BioAssay (EPA / NIEHS).
